The source holds several records for some structures; these can differ, active in one and inactive in another. Calls of active or inactive are those of the source. Rule for the calls: active = hit-call score of the fitted dose curve at least 0.9, where 1 is the maximum; inactive = score below 0.9.

Read-out in assay [1]: Vascular cell adhesion molecule 1 (VCAM1), VCAM1 (gene 7412)
The experiment in a line: BSK_4H_VCAM1: BioMAP Diversity Plus: 4H Assay for Vascular cell adhesion molecule 1 (VCAM1) Biomarker Activity (AID 2283033).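 For outcome: cell-surface VCAM-1 protein measured by ELISA.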 Conditions: primary human endothelial cells (HUVEC); actives raise or lower the signal. A digest of the protocol:
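Primary human umbilical vein endothelial cells were exposed to chemicals for 24 h, after which VCAM-1 was quantified by ELISA. Responses were fitted bidirectionally against DMSO as negative control and activity baseline.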

Read-out in assay [2]: Interferon-gamma inducible Protein 10 (IP10), CXCL10 (gene 3627)
The assay is described as follows: BSK_BE3C_IP10: BioMAP Diversity Plus: BE3C Assay for Interferon-gamma inducible Protein 10 (IP10) Biomarker Activity (AID 2283034). The settings on record: primary human bronchial epithelial cells; actives raise or lower the signal. A digest of the protocol:
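Human primary bronchial epithelial cells were exposed to chemicals for 24 hours, after which IP-10 levels were measured by ELISA. Data were fitted bidirectionally against DMSO, which served as the negative control and activity baseline.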

Read-out in assay [3]: Monokine induced gamma interferon (MIG), CXCL9 (gene 4283)
The experiment in a line: BSK_BE3C_MIG: BioMAP Diversity Plus: BE3C Assay for Monokine induced gamma interferon (MIG) Biomarker Activity (AID 2283035).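 For outcome: MIG protein measured by ELISA in BE3C cultures after 24 h of dosing.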 Conditions: primary human bronchial epithelial cells; actives raise or lower the signal. A digest of the protocol:
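ELISA read-out of MIG in human lung bronchial epithelial primary cultures, 24 h post-dosing. Bidirectional curve fit vs DMSO baseline.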

Read-out in assay [4]: Transforming growth factor beta 1 (TGFb1), TGFB1 (gene 7040)
The assay is described as follows: BSK_BE3C_TGFb1: BioMAP Diversity Plus: BE3C Assay for Transforming growth factor beta 1 (TGFb1) Biomarker Activity (AID 2283036). The settings on record: primary human bronchial epithelial cells; actives raise or lower the signal. A digest of the protocol: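 Human primary bronchial epithelial cells (BE3C system) were dosed with chemical and TGF-b1 levels measured by ELISA at 24 h. Activity was fitted bidirectionally relative to DMSO negative control as baseline.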

Read-out in assay [5]: Plasminogen activator inhibitor-1 (PAI1), SERPINE1 (gene 5054)
The assay is described as follows: BSK_BE3C_PAI1: BioMAP Diversity Plus: BE3C Assay for Plasminogen activator inhibitor-1 (PAI1) Biomarker Activity (AID 2283037). The settings on record: primary human bronchial epithelial cells; actives raise or lower the signal. Put shortly:
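Human primary bronchial epithelial cells were exposed to chemical for 24 h, then PAI-1 was quantified by ELISA. Activity was fitted bidirectionally relative to the DMSO negative control baseline.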

Read-out in assay [6]: urokinase plasminogen activator (uPA), PLAU (gene 5328)
The assay is described as follows: BSK_BE3C_uPA: BioMAP Diversity Plus: BE3C Assay for urokinase plasminogen activator (uPA) Biomarker Activity (AID 2283038).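 For outcome: uPA protein level quantified by ELISA in cell cultures; uPA read one day after compound addition.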 The settings on record: primary human bronchial epithelial cells; actives raise or lower the signal. Put shortly:
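Bronchial epithelial cells (human, primary); chemical 24 h; uPA by ELISA; bidirectional fit vs DMSO. SRB (0.1%, after 10% TCA fixation, 560 nm) in parallel cultures for cytotoxicity.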

Read-out in assay [7]: Urokinase-type plasminogen activator receptor (uPAR), PLAUR (gene 5329)
The assay is described as follows: BSK_BE3C_uPAR: BioMAP Diversity Plus: BE3C Assay for Urokinase-type plasminogen activator receptor (uPAR) Biomarker Activity (AID 2283039).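 For outcome: uPAR protein level measured by ELISA on the cells; cells exposed to compound for one day before measurement.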 The settings on record: primary human bronchial epithelial cells; actives raise or lower the signal. A digest of the protocol:
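Primary human bronchial epithelial cells were dosed with chemical and harvested 24 h later; uPAR was quantified by ELISA. Activity was fitted bidirectionally against DMSO as negative control and baseline.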

Read-out in assay [8]: Interleukin-6 (IL6), IL6 (gene 3569)
The experiment in a line: BSK_CASM3C_IL6: BioMAP Diversity Plus: CASM3C Assay for Interleukin-6 (IL6) Biomarker Activity for (AID 2283040). The settings on record: primary human coronary artery smooth muscle cells; actives raise or lower the signal.

Read-out in assay [9]: Tissue plasminogen activator (tPA), PLAT (gene 5327)
The assay is described as follows: BSK_BE3C_tPA: BioMAP Diversity Plus: BE3C Assay for Tissue plasminogen activator (tPA) Biomarker Activity (AID 2283041).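 For outcome: tPA level quantified by ELISA one day after compound addition.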 The settings on record: primary human bronchial epithelial cells; actives raise or lower the signal. A digest of the protocol: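 Human primary bronchial epithelial cells were dosed with chemical and tPA biomarker levels measured by ELISA 24 hours later. Activity was fitted bidirectionally against DMSO as negative control and baseline.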

Read-out in assay [10]: Interleukin-8 (IL8), CXCL8 (gene 3576)
The experiment in a line: BSK_CASM3C_IL8: BioMAP Diversity Plus: CASM3C Assay for Interleukin-8 (IL8) Biomarker Activity (AID 2283042).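 Note: IL-8 protein level quantified by ELISA.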 Conditions: primary human coronary artery smooth muscle cells; actives raise or lower the signal.

Read-out in assay [11]: Human Leukocyte Antigen - DR isotype (HLADR), HLA-DRA (gene 3122)
The experiment in a line: BSK_CASM3C_HLADR: BioMAP Diversity Plus: CASM3C Assay for Human Leukocyte Antigen - DR isotype (HLADR) Biomarker Activity (AID 2283043).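 Note: cell-surface HLA-DR protein level quantified by ELISA.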 Conditions: primary human coronary artery smooth muscle cells; actives raise or lower the signal.

Read-out in assay [12]: Macrophage colony-stimulating factor (MCSF), CSF1 (gene 1435)
The experiment in a line: BSK_CASM3C_MCSF: BioMAP Diversity Plus: CASM3C Assay for Macrophage colony-stimulating factor (MCSF) Biomarker Activity (AID 2283044).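 Note: M-CSF protein amount quantified by ELISA after 24 h exposure.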 Conditions: primary human coronary artery smooth muscle cells; actives raise or lower the signal.

Read-out in assay [13]: Low-density lipoprotein receptor (LDLR), LDLR (gene 3949)
The assay is described as follows: BSK_CASM3C_LDLR: BioMAP Diversity Plus: CASM3C Assay for Low-density lipoprotein receptor (LDLR) Biomarker Activity (AID 2283045).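 Note: LDLR protein level on the cell surface quantified by ELISA.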 Conditions: primary human coronary artery smooth muscle cells; actives raise or lower the signal.

Read-out in assay [14]: Monocyte Chemoattractant Protein-1 (MCP1), CCL2 (gene 6347)
The experiment in a line: BSK_CASM3C_MCP1: BioMAP Diversity Plus: CASM3C Assay for Monocyte Chemoattractant Protein-1 (MCP1) Biomarker Activity (AID 2283046).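 Note: MCP-1 level quantified by ELISA 24 h after dosing.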 The settings on record: primary human coronary artery smooth muscle cells; actives raise or lower the signal.

A short description of assay [15]: BSK_CASM3C_Proliferation: Cell Proliferation Assessment in the BioMAP Diversity Plus: CASM3C Assay (AID 2283047).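 Note: sulforhodamine B total protein stain as relative cell number at 560 nm; sub-confluent cells exposed 48 h before staining; fitted both ways against DMSO so gain or loss of cell number.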 The settings on record: primary human coronary artery smooth muscle cells.
Read-out in assay [16]: Monokine induced gamma interferon (MIG), CXCL9 (gene 4283)
The experiment in a line: BSK_CASM3C_MIG: BioMAP Diversity Plus: CASM3C Assay for Monokine induced gamma interferon (MIG) Biomarker Activity (AID 2283048).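 Note: MIG protein level measured by ELISA.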 The settings on record: primary human coronary artery smooth muscle cells; actives raise or lower the signal.

Read-out in assay [17]: serum amyloid A (SAA), SAA1 (gene 6288)
The assay is described as follows: BSK_CASM3C_SAA: BioMAP Diversity Plus: CASM3C Assay for serum amyloid A (SAA) Biomarker Activity (AID 2283049).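 Note: SAA protein level quantified by ELISA.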 Conditions: primary human coronary artery smooth muscle cells; actives raise or lower the signal.

Assay [18] can be described thus: BSK_CASM3C_SRB: Viability Assessment in the BioMAP Diversity Plus: CASM3C Assay (AID 2283050).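 Note: total protein by SRB staining as cytotoxicity measure in parallel cultures.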 The settings on record: primary human coronary artery smooth muscle cells.
Read-out in assay [19]: Thrombomodulin, THBD (gene 7056)
The assay is described as follows: BSK_CASM3C_Thrombomodulin: BioMAP Diversity Plus: CASM3C Assay for Thrombomodulin Biomarker Activity (AID 2283051).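 Note: thrombomodulin protein level measured by ELISA 24 h after dosing.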 Conditions: primary human coronary artery smooth muscle cells; actives raise or lower the signal.

Read-out in assay [20]: Tissue Factor, F3 (gene 2152)
The experiment in a line: BSK_CASM3C_TissueFactor: BioMAP Diversity Plus: CASM3C Assay for Tissue Factor Biomarker Activity (AID 2283052).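 Note: cell surface tissue factor protein level read by ELISA.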 The settings on record: primary human coronary artery smooth muscle cells; actives raise or lower the signal.

As to `Cc1cc(CCC(=O)OCCOCCOCCOC(=O)CCc2cc(C)c(O)c(C(C)(C)C)c2)cc(C(C)(C)C)c1O`, the result in [1], in [3], in assay [5], in [6], in [7] and in assay [8] was inactive. In addition, the result in assay [9], in assay [10], in [11], in assay [12], in assay [13] and in assay [14] was inactive. Moreover, the outcome in assay [15], in assay [16], in assay [17], in assay [18], in assay [19] and in assay [20] was inactive. Also, the half-maximal activity concentration (AC50) in assay [2] is 10.1 µM (active); in assay [4], 17.8 µM (active).

As to `CC(CN=Cc1ccccc1O)N=Cc1ccccc1O` (stereo not drawn), the result in [1], in assay [2], in assay [3], in assay [5], in assay [6] and in assay [7] was inactive. Besides, the outcome in [8], in [9], in [10], in assay [11], in [12] and in assay [13] was inactive. The result in [14], in assay [15], in assay [16], in assay [17], in assay [18] and in assay [19] was inactive. The result in [20] was inactive. Moreover, the half-maximal activity concentration (AC50) in assay [8] is 8.95 µM (active); in [9], 8.3 µM (active); in [13], 20 µM (active); in assay [15] it was 1.64 µM (active).

In the case of `IC(I)I`, the result in assay [1], in assay [2], in assay [3], in [4], in [5] and in [6] was inactive. Further, the outcome in assay [7], in assay [8], in assay [9], in [10], in assay [11] and in assay [12] was inactive. For the same compound, the outcome in assay [13], in assay [14], in assay [15], in [16], in assay [17] and in assay [18] was inactive. Also, the result in assay [19] and in [20] was inactive.

In the case of `CN(C)C(=S)SC(=S)N(C)C`, the AC50 in assay [1] is 26.9 µM (active); in [2], 34.7 µM (active); in assay [3], 34.9 µM (active); in assay [6], 19.9 µM (active); in assay [7], 31.7 µM (active); in [11], 19.9 µM (active). The AC50 is 19.9 µM (active) in assay [15], 19.9 µM (active) in assay [16] and 4.02 µM (active) in [19]. Besides, the outcome in [4], in assay [5], in assay [8], in [9], in [10] and in [12] was inactive. Also, the outcome in assay [13], in assay [14], in assay [17], in assay [18] and in assay [20] was inactive.

On to `C=C(C)C(=O)OCC(CC)(COC(=O)C(=C)C)COC(=O)C(=C)C`, for which the AC50 in assay [1] is 19.7 µM (active); in [14], 4.8 µM (active); in assay [20], 8.08 µM (active). In addition, the result in [2], in assay [3], in assay [4], in assay [5], in assay [6] and in [7] was inactive. In addition, the result in [8], in [9], in assay [10], in [11], in [12] and in assay [13] was inactive. Also, the outcome in assay [15], in [16], in assay [17], in assay [18] and in assay [19] was inactive.

Source of the values: PubChem BioAssay (EPA / NIEHS).
